Compound activity deposited in PubChem BioAssay by several laboratories.
The list is not random: actives were taken first. Their share in the collection is about 3.3%.
FAK inh – FAK kinase inhibitors, primary screen, biochemical; Focal adhesion kinase 1 (Homo sapiens), Q05397; biochemical FAK kinase activity assay; inhibition, %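 (tested at 7 µM)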; actives 0.84% (n = 97,000); in the data active = inhibition above about 19%;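 note: 0% = DMSO and 100% = reference compound high control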
Calb biofilm kill – clotrimazole potentiators killing Candida biofilms, primary screen, with clotrimazole, Alamar Blue; C. albicans biofilm + clotrimazole; inhibition, % at 6 µM; actives 0.14% (n = 85,000);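 active = inhibition above 20%; inactive = inhibition below 20%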;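 note: preformed 24 hr biofilms exposed to compound for 48 hr; 0% = biofilm without compound and 100% = blank killed by clotrimazole plus chlorhexidine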
ERa SRC1 inh – ERα–SRC-1 coactivator interaction inhibitors, primary screen, biochemical, TR-FRET, ERα LBD, estradiol-bound | Estrogen receptor (Homo sapiens), P03372 | TR-FRET ER-alpha LBD / SRC-1 peptide | inhibition, % at 25.6 µM | actives 1.7% (n = 86,000) | AID 629, 2007; in the data active = inhibition above about 50%;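 note: 0% = receptor plus peptide control and 100% = peptide only without receptor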
Smad3 FoxH1 inh – Smad3/FoxH1 peptide binding inhibitors, primary screen, biochemical, TR-FRET. inhibition, % at 25 µM. TR-FRET Smad3/Dy647-FoxH1 peptide binding, europium anti-His. actives 0.29% (n = 88,000). Mothers against decapentaplegic homolog 3 (Homo sapiens), P84022;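 active = compounds that reduce the energy-transfer binding signal between the protein and its labelled peptide by more than half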;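 note: 0% = Smad3 plus labelled peptide maximal FRET and 100% = peptide-only background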
ERb coact inh – inhibitors of ERβ-SRC1 coactivator interaction, primary screen, biochemical, TR-FRET, ERβ LBD, SRC-1 peptide | Estrogen receptor beta (Homo sapiens), Q92731 | TR-FRET ER-beta LBD / SRC1-Cy5 peptide binding; receptor agonist-loaded with 1 µM estradiol | inhibition, % at 25.6 µM | actives 1.3% (n = 86,000);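 active = compounds whose percent inhibition of the receptor-coactivator binding signal exceeds about 50% in the single-dose screen, limit read from the data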;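 note: 0% = receptor plus peptide wells without compound and 100% = peptide-only wells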
ERa coact pot – enhancers of ERα–SRC-1 coactivator binding, primary screen, biochemical, TR-FRET, ERα LBD, low estradiol. coactivator binding (% of control), % at 25.6 µM. TR-FRET ERalpha-LBD/SRC-Cy5 coactivator binding, 2 h; 100 = basal binding, no effect. Estrogen receptor (Homo sapiens), P03372. AID 639, 2007. actives 1.3% (n = 86,000); in the data active = activity above about 200%;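 note: binding measured in presence of low estradiol as agonist stimulus; 0% = peptide alone without receptor and 100% = receptor with peptide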
* hit, by the source's call; [ ] = dose if it differs, or a comment.

How did Cc1nc2c(c(=O)n1Cc1ccccc1Cl)c1nc3ccccc3nc1n2Cc1ccco1 do in these assays?
Calb biofilm kill: 6; ERa SRC1 inh: 32; Smad3 FoxH1 inh: 1; ERb coact inh: 26; ERa coact pot: 168

How did CCOC(=O)N1CCc2c(sc(NC(=O)c3ccc(S(=O)(=O)N4CCCC4)cc3)c2C#N)C1 do in these assays?
Calb biofilm kill: 19; ERa SRC1 inh: 34; Smad3 FoxH1 inh: -16; ERb coact inh: 21; ERa coact pot: 245*

What do the screens show for `CCCc1nnc(N2C(=O)c3cccc4cccc(c34)C2=O)s1`?
FAK inh: -3; Calb biofilm kill: -3; ERa SRC1 inh: 0; Smad3 FoxH1 inh: -3; ERb coact inh: -6; ERa coact pot: 96

Results for COc1cccc(-n2c(SCC(=O)N3CCCC3)nc3c([nH]c4ccccc43)c2=O)c1 ?
FAK inh: 3; Calb biofilm kill: 4; ERa SRC1 inh: 40; Smad3 FoxH1 inh: -3; ERb coact inh: 45; ERa coact pot: 285*[fluorescence artefact?]

How did CC1CCC(n2c(=S)[nH]c3ccccc3c2=O)CC1 (centres undefined) do in these assays?
FAK inh: -1; Calb biofilm kill: 6; ERa SRC1 inh: -9; Smad3 FoxH1 inh: 0; ERb coact inh: 18; ERa coact pot: 218*[fluorescence artefact?]

Results for CCn1c(C(=O)N2CCC(C(=O)NCCCSC3CCCCC3)CC2)cc2sccc21 ?
FAK inh: -9; Calb biofilm kill: 13; ERa SRC1 inh: 7; Smad3 FoxH1 inh: 1; ERb coact inh: -10; ERa coact pot: 103

Results for COc1cc(C(=O)Nc2cc(C)ccn2)cc(OC)c1OC ?
FAK inh: 0; Calb biofilm kill: 7; ERa SRC1 inh: -6; Smad3 FoxH1 inh: -1; ERb coact inh: 4; ERa coact pot: 90

How did CC1(C)C2CCC13CS(=O)(=O)N[C@@H]3C2 (some centres undefined) do in these assays?
FAK inh: 0; Calb biofilm kill: 3; ERa SRC1 inh: -3; Smad3 FoxH1 inh: 3; ERb coact inh: 1; ERa coact pot: 116

Results for Cc1[nH]c2ccccc2c1-c1cc(-c2cc(-c3c(C)[nH]c4ccccc34)nc(N)n2)nc(N)n1 ?
Smad3 FoxH1 inh: 28

How did CCCCC(CC)C(=O)NCc1ccccc1OC (centres undefined) do in these assays?
FAK inh: -5; Calb biofilm kill: 10; ERa SRC1 inh: -2; Smad3 FoxH1 inh: 1; ERb coact inh: 53*; ERa coact pot: 128

What do the screens show for `O=C(CSc1ccc(Cl)cc1)Nc1ccc(N2CCN(C(=O)c3ccco3)CC2)cc1`?
FAK inh: 7; Calb biofilm kill: 1; ERa SRC1 inh: 64*[fluorescence artefact?]; Smad3 FoxH1 inh: 3; ERb coact inh: 29; ERa coact pot: 60

How did O=C1Nc2ccc(S(=O)(=O)NCc3ccccn3)c3cccc1c23 do in these assays?
FAK inh: -2; Calb biofilm kill: -2; ERa SRC1 inh: 33; Smad3 FoxH1 inh: -10; ERb coact inh: 61*[fluorescence artefact?]; ERa coact pot: 81

How did Cc1ccc2c(c1)N(CC(=O)NC1CCCCC1C)C(=O)CO2 (centres undefined) do in these assays?
FAK inh: 0; Calb biofilm kill: 0; ERa SRC1 inh: -3; Smad3 FoxH1 inh: -9; ERb coact inh: -9; ERa coact pot: 121

Results for CC1(C)CC(=O)C=C(NCCc2ccc(S(N)(=O)=O)cc2)C1 ?
Calb biofilm kill: 4; ERa SRC1 inh: 3; Smad3 FoxH1 inh: 6; ERb coact inh: 6; ERa coact pot: 108

What do the screens show for `CN(CCc1ccccn1)c1ccc2c(c1)C(=O)c1ccccc1-2`?
Smad3 FoxH1 inh: 3

What do the screens show for `CC(=O)[C@@H]1[C@@H]2C(=O)N(C3CCCCC3)C(=O)[C@@H]2C2c3ccccc3C=CN21` (some centres undefined)?
FAK inh: 13; Calb biofilm kill: 0; ERa SRC1 inh: -4; Smad3 FoxH1 inh: 6; ERb coact inh: -12; ERa coact pot: 95

Results for CCOC(=O)c1ccc(NC(=O)c2c(O)c3ccccc3n(C)c2=O)cc1 ?
Calb biofilm kill: 10; ERa SRC1 inh: 63*; Smad3 FoxH1 inh: 8; ERb coact inh: 43; ERa coact pot: 169

What do the screens show for `CCOC(=O)C1=C(O)/C(=C\c2ccc(OC)c(OC)c2)N=C1C`?
FAK inh: -4; Calb biofilm kill: 9; ERa SRC1 inh: -10; Smad3 FoxH1 inh: 8; ERb coact inh: -14; ERa coact pot: 118

What do the screens show for `C[C@@]12CC[C@@H]3[C@H](CC=C4C[C@@H](O)CC[C@@]43C)[C@H]1CC[C@H]2N(CCO)CCO`?
Smad3 FoxH1 inh: 1

What do the screens show for `C/C(=N/NC(=O)c1cc2ccccc2cc1O)C1C(=O)c2ccccc2C1=O`?
FAK inh: 4; Calb biofilm kill: -1; ERa SRC1 inh: 78*[fluorescence artefact?]; Smad3 FoxH1 inh: 9; ERb coact inh: 65*[fluorescence artefact?]; ERa coact pot: 21

Results for COc1ccc(OC)c(C2/C(=C(/O)c3ccc(C)cc3)C(=O)C(=O)N2Cc2ccco2)c1 (centres undefined) ?
Calb biofilm kill: 9; ERa SRC1 inh: 96*[fluorescence artefact?]; Smad3 FoxH1 inh: -1; ERb coact inh: 9; ERa coact pot: 85

What do the screens show for `O=S(=O)(/N=C(\Sc1ccc(Cl)cc1)c1ccccc1)c1ccccc1`?
FAK inh: 2; Calb biofilm kill: 1; ERa SRC1 inh: 77*; Smad3 FoxH1 inh: -6; ERb coact inh: 55*[fluorescence artefact?]; ERa coact pot: 27

Results for CN1CCc2c(sc3c2C(=O)NC(/C=C/c2ccco2)N3)C1 (centres undefined) ?
FAK inh: 8; Calb biofilm kill: -2; ERa SRC1 inh: 28; Smad3 FoxH1 inh: -4; ERb coact inh: 54*[fluorescence artefact?]; ERa coact pot: 43

What do the screens show for `Cc1ccccc1N(Cc1nnc2n1CCCCC2)C(=O)Nc1ccccc1`?
FAK inh: 2; Calb biofilm kill: 4; ERa SRC1 inh: -8; Smad3 FoxH1 inh: -5; ERb coact inh: -6; ERa coact pot: 113

What do the screens show for `CCN1CCC(C(N)=O)CC1`?
FAK inh: 1; Calb biofilm kill: 6; ERa SRC1 inh: 3; Smad3 FoxH1 inh: 7; ERb coact inh: 51*; ERa coact pot: 105

What do the screens show for `Cc1ccc(CCN2C(=O)CCC2(C)C(=O)NCc2cccnc2)cc1` (centres undefined)?
FAK inh: 1; Calb biofilm kill: 5; ERa SRC1 inh: 0; Smad3 FoxH1 inh: 7; ERb coact inh: -8; ERa coact pot: 96

What do the screens show for `O=c1ccc2cc3c([nH]c4ccc(Br)cc43)oc-2c1O`?
FAK inh: 0; Calb biofilm kill: -2; ERa SRC1 inh: 72*[fluorescence artefact?]; Smad3 FoxH1 inh: -7; ERb coact inh: 74*[fluorescence artefact?]; ERa coact pot: 19

Results for CC[C@@H]1CC(=O)N(SC[C@H](N)C(=O)O)C1=O ?
Smad3 FoxH1 inh: 3

Results for NC1CCCCC1N=Cc1c(O)n(CCc2ccc(F)cc2)c(=O)[nH]c1=O (centres undefined) ?
FAK inh: -6; Calb biofilm kill: 6; ERa SRC1 inh: 72*[fluorescence artefact?]; Smad3 FoxH1 inh: 6; ERb coact inh: 35; ERa coact pot: 46

What do the screens show for `CCc1c(C)nc(SCC(N)=O)c(C#N)c1C`?
FAK inh: 3; Calb biofilm kill: 3; ERa SRC1 inh: 10; Smad3 FoxH1 inh: -5; ERb coact inh: -27; ERa coact pot: 108
